According to PubChem BioAssay (NCI):
About 79,000 compounds went through this panel and 15% of them were active in at least one assay; those are over-represented in the sample as a whole. Active and inactive are the calls of the source. Rule as the data show it: active = growth inhibition above about 70%; inactive = the rest.

Assays:
[1] = NCI Yeast Anticancer Drug Screen. Data for the rad50 strain (AID 155);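 also: 0% = growth of vehicle-only cultures of the same strain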; details: S. cerevisiae rad50 strain growth inhibition, hits give high values
Procedure, shortened: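 Cells are treated with compound, grown, and their growth is then scored against vehicle-only cultures of the same repair-deficient yeast strain.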

[2] = NCI Yeast Anticancer Drug Screen. Data for the mec2-1 strain (AID 157); details: S. cerevisiae mec2-1 strain, hits give high values
Procedure, shortened: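 Test agents were screened against the mec2-1 yeast strain, with defined DNA repair or cell cycle alteration. Growth was scored as inhibition against vehicle-only controls.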

[3] = NCI Yeast Anticancer Drug Screen. Data for the sgs1 mgt1 strain (AID 161);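 also: 0% = growth of cultures given vehicle only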; details: S. cerevisiae sgs1 mgt1 strain, hits give high values
Procedure, shortened: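 Mutant yeast exposed to compound; growth scored against vehicle-only wells.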

[4] = NCI Yeast Anticancer Drug Screen. Data for the cln2 rad14 strain (AID 165);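 also: 0% = growth equal to vehicle treated cultures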; details: S. cerevisiae cln2 rad14 strain, hits give high values
Procedure, shortened: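 Growth of compound-exposed yeast (cln2 rad14 genotype) measured and expressed as inhibition relative to vehicle.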

[5] = NCI Yeast Anticancer Drug Screen. Data for the bub3 strain (AID 167); details: S. cerevisiae bub3 mutant strain, hits give high values
Procedure, shortened: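 Part of a panel of yeast mutants defective in DNA damage repair or cell cycle regulation. Each strain is grown with compound, and inhibition is calculated relative to solvent-treated cultures.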

[6] = NCI Yeast Anticancer Drug Screen. Data for the mlh1 rad18 strain (AID 175); details: S. cerevisiae mlh1 rad18 strain growth inhibition, hits give high values
Procedure, shortened: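 In this whole-cell yeast screen, a strain with altered DNA damage repair is challenged with compound, and its growth is measured against matched vehicle-treated controls.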

[7] = at 5.0 µM (retest, dose inferred, filed as 0.5)
[8] = at 50.0 µM (retest, dose inferred, filed as 5.0)

Measured: growth inhibition

COc1ccc(/C(=N\Nc2ccc(Br)cc2)c2ccccc2/C(=N/Nc2ccc(Br)cc2)c2ccccc2OC)cc1
inactive: [1]; [7] 1% | [1]; [8] -3% | [2]; [7] -13% | [2]; [8] 11% | [3]; [7] 5% | [3]; [8] 18% | [4]; [7] 2% | [4]; [8] 11% | [4]; at 50.0 µM 54.6% | [5]; [7] -7% | [5]; [8] 20% | [6]; [7] 11% | [6]; [8] 33%
active: [1]; at 50.0 µM 96% | [2]; at 50.0 µM 76.3% | [3]; at 50.0 µM 97.2% | [5]; at 50.0 µM 93.5% | [6]; at 50.0 µM 96.3%

COc1cccc2c1C(=O)c1c(O)c3c(c(O)c1C2=O)C[C@@](O)(/C(C)=N/NC(=O)c1ccc(Cl)c(Cl)c1)C[C@@H]3OC1CC(N)C(O)C(C)O1 (stereo partly specified)
active: [1]; [7] 89% | [1]; [8] 99% | [2]; [8] 99% | [3]; [8] 99% | [4]; [8] 98% | [4]; at 50.0 µM 72.7% | [5]; [8] 99% | [5]; at 50.0 µM 98.5% | [6]; [8] 99%
inactive: [1]; at 50.0 µM 42% | [2]; [7] 25% | [2]; at 50.0 µM 50.4% | [3]; [7] 25% | [3]; at 50.0 µM 44.6% | [4]; [7] 5% | [5]; [7] 43% | [6]; [7] 33% | [6]; at 50.0 µM 52.6%

CCOC(=O)c1c(Br)c(-c2ccc(Br)cc2)c(Br)n1C
inactive: [1]; [7] -6% | [1]; [8] 1% | [1]; at 50.0 µM 7.95% | [2]; [7] -7% | [2]; [8] -29% | [2]; at 50.0 µM -16.1% | [3]; [7] -11% | [3]; [8] -1% | [3]; at 50.0 µM -6.25% | [4]; [7] 29% | [4]; [8] -25% | [4]; at 50.0 µM 24.1% | [5]; [7] -11% | [5]; [8] -15% | [5]; at 50.0 µM -7% | [6]; [7] -8% | [6]; [8] -12% | [6]; at 50.0 µM -10.6%

C1Cc2c3c4c(c5c2C(C1)CCC5)CCCC4CCC3
inactive: [1]; [7] -5% | [1]; [8] 8% | [1]; at 50.0 µM -11.5% | [2]; [7] 1% | [2]; [8] 17% | [2]; at 50.0 µM 10.3% | [3]; [7] -1% | [3]; [8] 13% | [3]; at 50.0 µM 0% | [4]; [7] 3% | [4]; [8] -1% | [4]; at 50.0 µM 34.2% | [5]; [7] 15% | [5]; [8] 8% | [5]; at 50.0 µM -0.85% | [6]; [7] -1% | [6]; [8] 10% | [6]; at 50.0 µM -2.25%

CCCCCCCOC(=O)CSC#N
inactive: [1]; [7] 61% | [2]; [7] 52% | [4]; [7] 29%
active: [1]; [8] 99% | [1]; at 50.0 µM 99.2% | [2]; [8] 99% | [2]; at 50.0 µM 99.3% | [3]; [7] 95% | [3]; [8] 99% | [3]; at 50.0 µM 99% | [4]; [8] 99% | [4]; at 50.0 µM 98.5% | [5]; [7] 86% | [5]; [8] 99% | [5]; at 50.0 µM 99.3% | [6]; [7] 90% | [6]; [8] 98% | [6]; at 50.0 µM 99.3%

CN(C)c1ccc(C(c2ccc(N(C)C)cc2)c2ccc3c(c2)OCO3)cc1
active: [1]; [7] 98% | [1]; at 50.0 µM 95% | [2]; [7] 99% | [2]; at 50.0 µM 94% | [3]; [7] 97% | [3]; [8] 85% | [3]; at 50.0 µM 95.8% | [4]; [7] 98% | [4]; at 50.0 µM 88.8% | [5]; [7] 99% | [5]; [8] 81% | [5]; at 50.0 µM 90% | [6]; [7] 98% | [6]; [8] 90% | [6]; at 50.0 µM 91.6%
inactive: [1]; [8] 66% | [2]; [8] 62% | [4]; [8] 32%

c1ccc2c(B(c3cccc4ccccc34)c3cccc4ccccc34)cccc2c1
active: [1]; [8] 98% | [1]; at 50.0 µM 99.1% | [2]; [8] 99% | [2]; at 50.0 µM 98.9% | [3]; [8] 99% | [3]; at 50.0 µM 98.7% | [4]; [8] 98% | [4]; at 50.0 µM 98.7% | [5]; [8] 99% | [5]; at 50.0 µM 98.8% | [6]; [8] 98% | [6]; at 50.0 µM 97.4%
inactive: [1]; [7] 0% | [2]; [7] 14% | [3]; [7] -20% | [4]; [7] 3% | [5]; [7] -4% | [6]; [7] 0%

N#CC(Cc1ccc(CC(C#N)(c2ccccc2)c2ccccn2)cc1)(c1ccccc1)c1ccccn1 (stereo unspecified)
inactive: [1]; [7] -1% | [1]; [8] 3% | [1]; at 50.0 µM 20.9% | [2]; [7] -2% | [2]; [8] 3% | [2]; at 50.0 µM 34.5% | [3]; [7] -4% | [3]; [8] -1% | [3]; at 50.0 µM 10.9% | [4]; [7] -6% | [4]; [8] 1% | [4]; at 50.0 µM 2.75% | [5]; [7] -2% | [5]; [8] -8% | [5]; at 50.0 µM 35.4% | [6]; [7] -2% | [6]; [8] 2% | [6]; at 50.0 µM 14.8%

CC(C)=CCC/C(C)=C/CC/C(C)=C/CC/C=C(\C)CC/C=C(\C)CCC[N+](C)(C)[O-]
active: [1]; [8] 90% | [1]; at 50.0 µM 98.9% | [2]; [8] 91% | [2]; at 50.0 µM 99.4% | [3]; [8] 94% | [3]; at 50.0 µM 99.2% | [4]; at 50.0 µM 98.4% | [5]; [8] 95% | [5]; at 50.0 µM 98.8% | [6]; [8] 73% | [6]; at 50.0 µM 99.1%
inactive: [1]; [7] 14% | [2]; [7] 17% | [3]; [7] 46% | [4]; [7] 5% | [4]; [8] 59% | [5]; [7] 16% | [6]; [7] 13%

CC=CCOc1cc(NC(=S)OC(C)C)ccc1Cl (mixture of isomers)
active: [1]; [8] 94% | [1]; at 50.0 µM 79.2% | [2]; [8] 97% | [2]; at 50.0 µM 89.2% | [3]; [8] 92% | [3]; at 50.0 µM 88.4% | [4]; [8] 96% | [4]; at 50.0 µM 90% | [5]; [8] 97% | [5]; at 50.0 µM 89.7% | [6]; [8] 96% | [6]; at 50.0 µM 85.8%
inactive: [1]; [7] 28% | [2]; [7] 18% | [3]; [7] 31% | [4]; [7] 22% | [5]; [7] 27% | [6]; [7] 25%

CCC(CC)COC(=O)c1cccnc1
inactive: [1]; [7] 1% | [2]; [7] -19% | [3]; [7] 0% | [4]; [7] -4% | [5]; [7] -6% | [6]; [7] 0%
active: [1]; [8] 99% | [1]; at 50.0 µM 97.7% | [2]; [8] 99% | [2]; at 50.0 µM 99.1% | [3]; [8] 99% | [3]; at 50.0 µM 98.2% | [4]; [8] 99% | [4]; at 50.0 µM 96.9% | [5]; [8] 98% | [5]; at 50.0 µM 97.8% | [6]; [8] 98% | [6]; at 50.0 µM 97.5%

c1ccc2c(c1)CCc1[nH]c3c(c1-2)-c1ccccc1CC3
inactive: [1]; [7] 24% | [2]; [7] 16% | [3]; [7] 21% | [4]; [7] 62% | [5]; [7] 69% | [6]; [7] 31%
active: [1]; [8] 94% | [1]; at 50.0 µM 87.5% | [2]; [8] 96% | [2]; at 50.0 µM 91.2% | [3]; [8] 94% | [3]; at 50.0 µM 90.4% | [4]; [8] 95% | [4]; at 50.0 µM 88.4% | [5]; [8] 94% | [5]; at 50.0 µM 89.8% | [6]; [8] 91% | [6]; at 50.0 µM 86.3%
